# According to PubChem BioAssay (EPA / NIEHS):
# Inconclusive results are not listed. Activity calls are given as the source filed them. The calls were made as follows, unless noted: active = hit-call score of the fitted dose curve at least 0.9, where 1 is the maximum; inactive = score below 0.9.
# How the values were obtained:
# [1] = ATG_ERE_CIS: Attagene CIS-FACTORIAL HepG2 Assay for Estrogen Response Element (ERE) (AID 2282940); conditions: HepG2 ERE cis-reporter, Attagene RNA transcript; actives raise or lower the signal
# How it was run: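 HepG2 cells transiently transfected with multiplexed cis-element reporter units, measuring endogenous transcription factor activity; ERE reporter mRNA quantified after 24 h exposure by RT-PCR, fluorescent labelling, HpaI digestion and capillary electrophoresis. Bidirectional change versus DMSO.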
# [2] = biological target: Bile acid receptor (Homo sapiens) (UniProt Q96RI1); experiment: ATG_FXR_TRANS: Attagene TRANS-FACTORIAL HepG2 Assay for Farnesoid X Receptor (FXR) (AID 2282979; active = hit-call score of the fitted dose curve at least 0.9, where 1 is the maximum;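 also: hits raise reporter mRNA above DMSO so AC50 marks FXR activation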); conditions: HepG2 Attagene TRANS FXR-GAL4 reporter transcription
# Bile acid receptor (Homo sapiens), sequence (Q96RI1 whole entry, looked up, the tested form may be a part): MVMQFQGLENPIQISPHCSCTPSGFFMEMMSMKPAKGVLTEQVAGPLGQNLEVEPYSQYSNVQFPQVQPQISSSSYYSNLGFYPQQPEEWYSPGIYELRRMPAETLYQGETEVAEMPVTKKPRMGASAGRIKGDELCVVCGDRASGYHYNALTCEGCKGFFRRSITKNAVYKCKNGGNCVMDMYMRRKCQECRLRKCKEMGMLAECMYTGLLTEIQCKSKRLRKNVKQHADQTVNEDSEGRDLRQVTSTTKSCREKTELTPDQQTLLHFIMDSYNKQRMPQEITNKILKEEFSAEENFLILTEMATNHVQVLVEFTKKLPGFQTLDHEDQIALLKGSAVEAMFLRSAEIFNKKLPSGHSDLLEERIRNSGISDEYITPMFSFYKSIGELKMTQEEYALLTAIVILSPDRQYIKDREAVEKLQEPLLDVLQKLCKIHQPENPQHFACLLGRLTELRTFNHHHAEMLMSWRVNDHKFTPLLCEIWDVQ
# How it was run: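 Transient transfection of HepG2 with multiplexed GAL4-UAS reporter units; exogenous FXR-GAL4 chimera. Dose 24 h → TriZol RNA → oligo(dT) RT → PCR, 6-FAM primer extension, HpaI cut → CE. Gain vs DMSO.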
# [3] = read-out: Vascular endothelial growth factor receptor 2 (Homo sapiens) (UniProt P35968); experiment: BSK_4H_VEGFRII: BioMAP Diversity Plus: 4H Assay for Vascular endothelial growth factor receptor 2 (VEGFR2) Biomarker Activity (AID 2283031); conditions: primary human endothelial cells (HUVEC); actives raise or lower the signal
# How it was run: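 ELISA read-out of VEGFRII in primary human umbilical vein endothelium, taken 24 h after chemical treatment. Responses are expressed relative to DMSO, with bidirectional fitting.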
# [4] = read-out: Transforming growth factor beta 1 (TGFb1), TGFB1 (gene 7040); experiment: BSK_BE3C_TGFb1: BioMAP Diversity Plus: BE3C Assay for Transforming growth factor beta 1 (TGFb1) Biomarker Activity (AID 2283036;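 as to outcome: TGF-b1 protein level measured by ELISA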); conditions: primary human bronchial epithelial cells; actives raise or lower the signal
# How it was run: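 In this human primary bronchial epithelial system, an ELISA quantified TGF-b1 one day after dosing. Endpoint changes in either direction were fitted relative to DMSO.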
# [5] = read-out: Low-density lipoprotein receptor (LDLR), LDLR (gene 3949); experiment: BSK_CASM3C_LDLR: BioMAP Diversity Plus: CASM3C Assay for Low-density lipoprotein receptor (LDLR) Biomarker Activity (AID 2283045); conditions: primary human coronary artery smooth muscle cells; actives raise or lower the signal;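 also: LDLR protein level on the cell surface quantified by ELISA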
# [6] = read-out: C-C motif chemokine 2 (Homo sapiens) (UniProt P13500); experiment: BSK_KF3CT_MCP1: BioMAP Diversity Plus: KF3CT Assay for Monocyte Chemoattractant Protein 1 (MCP1/CCL2) Biomarker Activity (AID 2283073); conditions: primary human keratinocytes with fibroblasts; actives raise or lower the signal
# How it was run: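 ELISA readout of MCP-1 after 24 h chemical dosing of a human skin primary co-culture of keratinocytes and foreskin fibroblasts. Activity was fitted in both directions against DMSO.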
# [7] = read-out: E-selectin (Homo sapiens) (UniProt P16581); experiment: BSK_LPS_Eselectin: BioMAP Diversity Plus: LPS Assay for Eselectin Biomarker Activity (AID 2283077); conditions: primary human HUVEC with PBMC; actives raise or lower the signal
# How it was run: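 Primary human vascular co-culture (endothelium plus PBMC) was dosed with chemical, then E-selectin quantified by ELISA at 24 h. Endpoint values derive from bidirectional curve fitting relative to DMSO.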
# [8] = read-out: Macrophage colony-stimulating factor (MCSF), CSF1 (gene 1435); experiment: BSK_LPS_MCSF: BioMAP Diversity Plus: LPS Assay for Macrophage colony-stimulating factor (MCSF) Biomarker Activity (AID 2283083); conditions: primary human HUVEC with PBMC; actives raise or lower the signal
# How it was run: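 ELISA readout of M-CSF after 24 h compound exposure in a human endothelial/PBMC co-culture. Activity, in either direction, is fitted relative to DMSO vehicle.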
# [9] = read-out: Tissue Factor, F3 (gene 2152); experiment: BSK_LPS_TissueFactor: BioMAP Diversity Plus: LPS Assay for Tissue Factor Biomarker Activity (AID 2283084); conditions: primary human HUVEC with PBMC; actives raise or lower the signal
# How it was run: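 ELISA signal for cell-surface Tissue Factor (CD142) was read 24 h after compound dosing of an LPS-stimulated human endothelial–PBMC primary co-culture. Gain or loss of signal was scored relative to DMSO.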
# [10] = read-out: Tumor necrosis factor (Homo sapiens) (UniProt P01375); experiment: BSK_LPS_TNFa: BioMAP Diversity Plus: LPS Assay for Tumour Necrosis Factor alpha (TNFa) Biomarker Activity (AID 2283085); conditions: primary human HUVEC with PBMC; actives raise or lower the signal
# How it was run: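 Primary human vascular co-culture of HUVEC and PBMC; TNFa ELISA 24 h after treatment, analysed as increase or decrease relative to DMSO control.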
# [11] = read-out: Vascular cell adhesion molecule 1 (VCAM1), VCAM1 (gene 7412); experiment: BSK_LPS_VCAM1: BioMAP Diversity Plus: LPS Assay for Vascular cell adhesion molecule 1 (VCAM1) Biomarker Activity (AID 2283086); conditions: primary human HUVEC with PBMC; actives raise or lower the signal
# How it was run: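 Primary human vascular co-culture (umbilical vein endothelium plus PBMC) stimulated with LPS received chemical; 24 h later VCAM-1 was read by ELISA. Overt cytotoxicity was assessed by sulforhodamine B staining of parallel cultures at the same time point.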
# CD40, CD40 (gene 958) = experiment: BSK_SAg_CD40: BioMAP Diversity Plus: SAg Assay for CD40 Biomarker Activity (AID 2283088); conditions: primary human HUVEC with PBMC; actives raise or lower the signal
# How it was run: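 Compounds were dosed onto a human primary endothelial–PBMC co-culture, and after 24 h CD40 was quantified by ELISA using a fluorescence signal. Activity in either direction was fitted relative to DMSO.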
# [12] = read-out: Monocyte Chemoattractant Protein-1 (MCP1), CCL2 (gene 6347); experiment: BSK_SAg_MCP1: BioMAP Diversity Plus: SAg Assay for Monocyte Chemoattractant Protein-1 (MCP1) Biomarker Activity (AID 2283090); conditions: primary human HUVEC with PBMC; actives raise or lower the signal
# How it was run: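 MCP-1 levels in the endothelial–PBMC SAg co-culture were quantified by ELISA at 24 h post-dosing; both increases and decreases versus DMSO scored. Cytotoxicity monitored by SRB total protein in parallel cultures.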
# [13] = read-out: Monokine induced gamma interferon (MIG), CXCL9 (gene 4283); experiment: BSK_SAg_MIG: BioMAP Diversity Plus: SAg Assay for Monokine induced gamma interferon (MIG) Biomarker Activity (AID 2283092); conditions: primary human HUVEC with PBMC; actives raise or lower the signal
# How it was run: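 HUVEC plus human PBMC co-culture, chemicals dosed and MIG (CXCL9) quantified by ELISA at 24 h. Bidirectional curve fitting against DMSO as negative control and baseline, so both gain and loss of signal count as activity.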
# [14] = read-out: Interleukin-8 (IL8), CXCL8 (gene 3576); experiment: BSK_SAg_IL8: BioMAP Diversity Plus: SAg Assay for Interleukin-8 (IL8) Biomarker Activity (AID 2283094); conditions: primary human HUVEC with PBMC; actives raise or lower the signal
# How it was run: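 In this co-culture of human umbilical vein endothelium with peripheral blood mononuclear cells, IL-8 is assayed by ELISA at 24 h. DMSO serves as baseline for bidirectional curve fitting.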
# [15] = BSK_SAg_Proliferation: Cell Proliferation Assessment in the BioMAP Diversity Plus: SAg Assay (AID 2283095); conditions: primary human HUVEC with PBMC;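 also: relative cell number as total protein by SRB absorbance in sub-confluent culture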
# How it was run: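 Readout is SRB-stained protein (560 nm) in a primary human HUVEC and PBMC co-culture; sub-confluent cultures are read at 96 h. Activity is fitted bidirectionally using DMSO as baseline.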
# [16] = BSK_SAg_SRB: Viability Assessment in the BioMAP Diversity Plus: SAg Assay (AID 2283096); conditions: primary human HUVEC with PBMC;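 also: cells read one day after compound addition; hits may be either gain or loss of signal compared with DMSO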
# How it was run: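 Total protein by sulforhodamine B staining, 24 h after dosing, in HUVEC–PBMC co-culture; DMSO-referenced bidirectional fitting.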
# [17] = biological target: Peroxisome proliferator-activated receptor gamma (Homo sapiens) (UniProt P37231); experiment: OT_PPARg_PPARgSRC1_0480: Odyssey Thera (OT) 8-hour Protein-Complementation Assay for Peroxisome Proliferator-activated Receptor Gamma / SRC-1 Co-activator (AID 2283387; active = hit-call score of the fitted dose curve at least 0.9, where 1 is the maximum;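 also: nuclear to cytoplasmic split Venus YFP fluorescence ratio reporting PPARg SRC-1 interaction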)
# Peroxisome proliferator-activated receptor gamma (Homo sapiens), sequence (P37231 whole entry, looked up, the tested form may be a part): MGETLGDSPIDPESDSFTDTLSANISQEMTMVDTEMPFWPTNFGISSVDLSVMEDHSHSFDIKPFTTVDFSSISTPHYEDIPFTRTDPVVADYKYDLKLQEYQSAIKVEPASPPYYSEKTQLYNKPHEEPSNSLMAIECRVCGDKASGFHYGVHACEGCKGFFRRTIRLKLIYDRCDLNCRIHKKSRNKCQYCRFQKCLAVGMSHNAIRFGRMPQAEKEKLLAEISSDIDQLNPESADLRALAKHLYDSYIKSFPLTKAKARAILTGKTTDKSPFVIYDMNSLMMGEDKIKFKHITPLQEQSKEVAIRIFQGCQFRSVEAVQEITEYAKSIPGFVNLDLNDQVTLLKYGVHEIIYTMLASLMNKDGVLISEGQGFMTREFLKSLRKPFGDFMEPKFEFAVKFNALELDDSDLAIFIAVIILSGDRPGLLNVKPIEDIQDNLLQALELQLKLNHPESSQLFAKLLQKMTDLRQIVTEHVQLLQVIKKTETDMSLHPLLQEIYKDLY
# How it was run: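 HEK293T transiently transfected with PPARg and SRC-1 fused to Venus YFP fragments, compounds 8 h at 37C. Fixed, Draq5-stained cells imaged; nuclear/cytoplasmic 488 nm fluorescence ratio over at least 350 cells per image; gain fitted versus DMSO.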
# [18] = biological target: Peroxisome proliferator-activated receptor gamma (Homo sapiens) (UniProt P37231); experiment: OT_PPARg_PPARgSRC1_1440: Odyssey Thera (OT) 24-hour Protein-Complementation Assay for Peroxisome Proliferator-activated Receptor Gamma/ SRC-1 Co-activator (AID 2283388; active = hit-call score of the fitted dose curve at least 0.9, where 1 is the maximum)
# How it was run: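 Protein-fragment complementation between PPARg and coactivator SRC-1 was measured by fluorescence imaging in transiently transfected HEK293T cells after 24 h treatment. Signal was quantified as N/C ratio in the 488 nm channel, with DMSO as negative control.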
# [19] = tested on: rat Monoamine Oxidase, MAO-A, Central (MAOAC), gene 29253; experiment: NVS_ENZ_rMAOAC: NovaScreen (NVS) Enzymatic Assay for rat Monoamine Oxidase, MAO-A, Central (MAOAC) (AID 2283243; active = hit-call score of the fitted dose curve at least 0.9, where 1 is the maximum;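 also: potency refers to inhibition seen as signal drop below DMSO baseline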)
# How it was run: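 Inhibition of rat brain-derived MAO-A was read by scintillation counting after 1.5 h exposure. Compounds screened first at 25 uM in duplicate, then in dose series if active.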
# Tumor necrosis factor (Homo sapiens), sequence (P01375 whole entry, looked up): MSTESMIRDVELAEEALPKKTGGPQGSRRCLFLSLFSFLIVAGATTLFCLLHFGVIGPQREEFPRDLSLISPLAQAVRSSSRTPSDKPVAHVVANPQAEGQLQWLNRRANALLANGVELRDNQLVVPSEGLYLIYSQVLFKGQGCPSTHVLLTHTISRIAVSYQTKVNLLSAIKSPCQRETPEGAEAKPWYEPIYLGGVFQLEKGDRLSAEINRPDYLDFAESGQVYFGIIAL
# E-selectin (Homo sapiens), sequence (P16581 whole entry, looked up): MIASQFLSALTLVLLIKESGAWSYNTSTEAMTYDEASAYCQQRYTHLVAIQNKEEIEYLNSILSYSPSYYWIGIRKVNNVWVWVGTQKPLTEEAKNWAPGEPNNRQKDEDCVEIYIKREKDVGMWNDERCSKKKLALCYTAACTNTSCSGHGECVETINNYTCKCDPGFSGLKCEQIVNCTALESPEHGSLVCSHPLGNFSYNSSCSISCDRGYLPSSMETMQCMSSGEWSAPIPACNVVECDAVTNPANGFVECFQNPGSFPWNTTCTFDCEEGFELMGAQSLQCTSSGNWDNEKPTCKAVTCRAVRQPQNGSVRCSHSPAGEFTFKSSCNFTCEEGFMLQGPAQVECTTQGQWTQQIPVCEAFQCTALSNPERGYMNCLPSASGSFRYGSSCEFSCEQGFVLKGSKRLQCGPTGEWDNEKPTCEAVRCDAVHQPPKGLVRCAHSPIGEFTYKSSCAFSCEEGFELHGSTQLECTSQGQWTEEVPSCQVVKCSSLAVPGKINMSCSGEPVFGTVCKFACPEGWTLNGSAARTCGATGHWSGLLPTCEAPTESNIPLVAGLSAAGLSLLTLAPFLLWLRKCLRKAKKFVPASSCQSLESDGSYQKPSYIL
smiles,measurement,setting,value
CN(N=O)c1ccccc1,outcome,[1],inactive
same,outcome,[2],inactive
C[C@]12CC[C@H](O)C[C@H]1CC[C@@H]1[C@@H]2C[C@@H](O)[C@]2(C)[C@@H](C3=CC(=O)OC3)CC[C@]12O,outcome,[2],inactive
O=[N+]([O-])C=Cc1ccccc1,outcome,[3],inactive
same,AC50,[4],5.17 µM (active)
same,AC50,[5],25.7 µM (active)
same,AC50,[6],20 µM (active)
same,AC50,[7],15.3 µM (active)
same,AC50,[8],10.8 µM (active)
same,AC50,[9],10.7 µM (active)
same,AC50,[10],9.91 µM (active)
same,AC50,[11],8.21 µM (active)
same,AC50,"CD40, CD40 (gene 958)",20 µM (active)
same,AC50,[12],20 µM (active)
same,AC50,[13],20 µM (active)
same,AC50,[14],11.3 µM (active)
same,AC50,[15],3.07 µM (active)
same,AC50,[16],12.6 µM (active)
CC1OC(C)OC(C)O1 (configuration not stated),outcome,[2],inactive
SCc1ccco1,outcome,[1],inactive
O=C(O)C(Br)Br,outcome,[1],inactive
same,outcome,[2],inactive
O=S(=O)(O)OOS(=O)(=O)O,outcome,[17],inactive
same,outcome,[18],inactive
CC(C)(Cl)Cl,outcome,[17],inactive
same,outcome,[18],inactive
c1ccc(Nc2ccc3ccccc3c2)cc1,AC50,[1],8.6 µM (active)
same,outcome,[2],inactive
same,outcome,[3],inactive
same,outcome,[4],inactive
same,outcome,[5],inactive
same,AC50,[6],30.9 µM (active)
same,outcome,[7],inactive
same,outcome,[8],inactive
same,outcome,[9],inactive
same,outcome,[10],inactive
same,outcome,[11],inactive
same,outcome,"CD40, CD40 (gene 958)",inactive
same,outcome,[12],inactive
same,outcome,[13],inactive
same,outcome,[14],inactive
same,outcome,[15],inactive
same,outcome,[16],inactive
N#CSCSc1nc2ccccc2s1,AC50,[19],45.9 µM (active)
NC(=NCCCCCCN=C(N)/N=C(\N)Nc1ccc(Cl)cc1)/N=C(\N)Nc1ccc(Cl)cc1,AC50,[19],20.5 µM (active)
Oc1cc2ccccc2c2ccccc12,AC50,[19],1.2 µM (active)
Cc1nc(-c2ccc3c(c2)CCN(CCC2CCC(NC(=O)/C=C/c4ccc(F)cc4)CC2)CC3)no1 (configuration not stated),outcome,[19],inactive
Oc1ccc2ccccc2c1,AC50,[19],10.2 µM (active)
c1ccc2[nH]c(-c3cscn3)nc2c1,outcome,[19],inactive
Oc1ccc2c(c1)-c1ccccc1C2,AC50,[19],0.743 µM (active)
Cc1c2ccccc2c(C)c2c1ccc1ccccc12,outcome,[19],inactive
CN(C)c1ccc(C(=C2C=CC(=[N+](C)C)C=C2)c2ccc(N(C)C)cc2)cc1,AC50,[19],25 µM (active)
CN(C)c1ccc(N=NS(=O)(=O)O)cc1,outcome,[19],inactive
Nc1cccc2c(N)cccc12,AC50,[19],25 µM (active)
O=C(c1ccc(O)cc1O)c1ccc(O)cc1O,AC50,[19],6.91 µM (active)
CCCOc1sc(C(=O)N2CCC(c3cc(CN)ccc3F)CC2)c(C)c1Br,AC50,[19],0.439 µM (active)
CCOc1ccc2c(c1)C(C)=CC(C)(C)N2,AC50,[19],16.6 µM (active)
